Only a selection was taken, and hits are over-represented in it overall.
HT1080 IDH1KD tx – qHTS for induction of synthetic lethality in tumor cells producing 2HG: qHTS for the HT-1080-IDH1KD cell line | HT-1080 IDH1 knockdown viability, ATP luminescence, 48 h | Potency, µM (highest dose often 46.1 µM), for the others: at the top dose activity, negative = toxicity, hits mostly cytotoxic | 360,000 compounds, 2% hits;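 note: potency is the fitted concentration of half-maximal effect; 0% = DMSO wells and -100% = cell-free medium wells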
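Cytotoxicity counter-line: IDH1KD HT-1080, 48 h, CellTiter-Glo. Curves classed by r2, magnitude and activity.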
TDP1 cell CPT – qHTS for Inhibitors of human tyrosyl-DNA phosphodiesterase 1 (TDP1): qHTS in cells in presence of CPT | Potency, µM (titrated, usually from 46.2 µM), for the others: top-dose activity change, negative = growth inhibition, usual class: inhibitors | 420,000 compounds, 12% hits | chicken DT40 Tdp1-/-;hTDP1 cells + 20 nM CPT, ATP luminescence, 48 h; note: potency is the fitted concentration of half-maximal effect; nearly all actives have a fitted effect of over 55% in size
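Cell growth measured by CellTiter-Glo luminescence after a minimum 48 h, 37 C compound exposure with 20 nM CPT in Tdp1-knockout DT40 cells stably expressing hTDP1, seeded 400/well; qHTS titration format.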
HT1080NT lethal – qHTS for induction of synthetic lethality in tumor cells producing 2HG: qHTS for the HT-1080-NT fibrosarcoma cell line. HT-1080-NT fibrosarcoma viability, CellTiter-Glo ATP luminescence, 48 h. Potency, µM (titrated, usually from 46.1 µM), inactives show at the highest dose activity, negative = less viability, actives largely listed as cytotoxic. 360,000 compounds, 1.6% hits;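 note: NT is the 2HG producing partner of a matched IDH1 knockdown line; potency is the fitted concentration of half-maximal effect; 0% = DMSO-treated cells and -100% = media-only wells without cells; nearly all actives have a fitted effect of over 55% in size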
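HT-1080-NT fibrosarcoma cells (2HG-overproducing), 750 cells/well in RPMI with 5% FBS, dosed after 2 h and incubated 48 h at 37C. CellTiter-Glo luminescence normalized to DMSO and no-cell wells; concentration-response curves fitted and classed.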
IL-1B inflam inh – qHTS for Inhibitors of Inflammasome Signaling: IL-1-beta AlphaLISA Primary Screen. THP-1 LPS/ATP IL-1B secretion, AlphaLISA, 16 h; stronger effect = lower value. activity change, % at 57.5 µM. 360,000 compounds, 4.7% hits; in the data active = activity change below about -50%; inconclusive = mostly about -30% to -49%
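THP-1 cells pretreated 1 hr with compounds (up to 57.5 uM final), then stimulated with LPS (250 ng/mL final) plus ATP (1.25 mM final); secreted IL-1B measured by AlphaLISA after 16 hr, decreased signal indicating inhibition.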
ALOX12 inh – Primary qHTS assay for inhibitors of human arachidonate 12S-lipoxygenase (ALOX12): Round 2 | Polyunsaturated fatty acid lipoxygenase ALOX12 (Homo sapiens), P18054 | purified 12hLO, xylenol orange hydroperoxide absorbance | Potency, µM (highest dose often 108 µM), for the others: top-dose activity change, negative = inhibition, usual class: inhibitors | 580,000 compounds, 1.1% hits | AID 1671190, 2021; note: potency is the fitted concentration of half-maximal effect
Target sequence (P18054 whole entry, looked up): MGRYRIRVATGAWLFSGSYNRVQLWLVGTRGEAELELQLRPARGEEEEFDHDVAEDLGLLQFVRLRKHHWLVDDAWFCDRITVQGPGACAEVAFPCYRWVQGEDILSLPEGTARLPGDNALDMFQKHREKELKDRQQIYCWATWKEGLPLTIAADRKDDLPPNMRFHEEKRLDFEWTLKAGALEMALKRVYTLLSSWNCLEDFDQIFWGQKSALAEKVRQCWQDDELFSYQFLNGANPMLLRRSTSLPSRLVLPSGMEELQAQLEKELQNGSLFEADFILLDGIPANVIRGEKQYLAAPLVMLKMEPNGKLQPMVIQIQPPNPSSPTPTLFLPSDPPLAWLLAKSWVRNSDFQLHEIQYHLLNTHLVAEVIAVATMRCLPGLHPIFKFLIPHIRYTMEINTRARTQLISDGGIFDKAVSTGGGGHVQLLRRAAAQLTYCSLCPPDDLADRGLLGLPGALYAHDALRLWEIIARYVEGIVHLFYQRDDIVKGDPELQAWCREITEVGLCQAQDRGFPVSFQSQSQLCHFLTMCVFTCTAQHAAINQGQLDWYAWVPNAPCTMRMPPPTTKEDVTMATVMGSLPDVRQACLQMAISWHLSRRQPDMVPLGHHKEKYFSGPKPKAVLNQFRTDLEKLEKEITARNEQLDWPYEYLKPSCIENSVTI
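Hydroperoxide product was detected by ferrous iron/xylenol orange as the 573 to 405 nm absorbance ratio. Arachidonic acid at 40 uM (final) was turned over for 30 min at room temperature by 150 nM human 12hLO, pH 7.0 Hepes buffer, after 15 min compound preincubation.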
TDP1 cell noCPT – qHTS for Inhibitors of human tyrosyl-DNA phosphodiesterase 1 (TDP1): qHTS in cells in absence of CPT | DT40 Tdp1-/- hTDP1 cells, no CPT, ATP luminescence, 48 h | Potency, µM (titrated, usually from 46.2 µM), for inactives: at the top dose activity change, negative = growth inhibition, actives largely listed as inhibitors | 420,000 compounds, 15% hits | AID 686978, 2013; note: potency is the fitted concentration of half-maximal effect; nearly all actives have a fitted effect of over 55% in size
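Luminescent ATP content (CellTiter-Glo) served as the growth readout. Knockout chicken DT40 cells expressing human TDP1 were exposed to compounds without camptothecin for a minimum 48 hr at 37 °C.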
* hit, by the source's call; i = inactive; ? = inconclusive; . = no result shown; [ ] = dose if it differs, or a comment. Unless noted, calls come from the whole dose curve; as a rule, active = well fitted curve in the direction sought with a large enough effect; inconclusive = small, poorly fitted or top-dose-only effect, or another doubt; inactive = no such curve, though single readings can be large; an effect the other way counts as inactive or inconclusive. Unless noted, % is set by controls: 0 for no effect and ±100 for the full control effect.

SMILES	HT1080 IDH1KD tx	TDP1 cell CPT	HT1080NT lethal	IL-1B inflam inh	ALOX12 inh	TDP1 cell noCPT
CCc1ccc2[nH]c3nc(N/N=C/c4ccc(O)cc4O)nnc3c2c1	5.17µM*	?	?	149.5	32.7%	?
CN(c1ccc(C(=O)N2CCN(Cc3ccccc3)CC2)cc1)S(=O)(=O)c1ccc(Cl)cc1	?	?	-5.0%	.	0.0%	16.4µM*
Cc1ccc(Cl)cc1NC(=O)c1cc2c(=O)n3cccc(C)c3nc2n1C	.	0.581µM*	.	.	-2.4%	0.517µM*
CCn1c(=NC(=O)CS(=O)(=O)c2ccccc2)sc2cccc(OC)c21	-0.9%	?	2.9%	-59.1*	?	13µM*
COc1ccc(-c2cc(C(=O)Oc3ccc(C)cc3)c3cc(C)ccc3n2)cc1	.	-23.5%	.	.	?	-1.5%
COc1cc(OC)c(NC(=O)Cn2nc(-c3cc(C)ccc3C)ccc2=O)cc1Cl	.	.	.	.	-53.6%	.
O=C(NC1CCCC1)c1sc2cc(Cl)ccc2c1Cl	.	.	.	.	48.4%	.
Cc1ccc(S(=O)(=O)N(C)C)cc1NC(=O)c1cncc(Br)c1	?	13µM*	?	46.2	0.1%	11.6µM*
CCCC(=O)N1CCC1(C)C(=O)Nc1cc(-c2ccccc2)nn1C (stereo not given)	-13.6%	?	-1.6%	91.9	-24.0%	-74.5%
O=[N+]([O-])c1ccc(COc2cccc(CNc3ccc(F)cc3)c2)cc1	-6.3%	25.9µM*	2.1%	?	-14.1%	13µM*
Cc1noc(C)c1COc1ccc(C(=O)N2CCN(CC(=O)N3CCCC3)CC2)cc1	.	.	.	.	-5.1%	.
O=C(c1ccccc1Oc1ccc(C(F)(F)F)cc1[N+](=O)[O-])N1CCOCC1	2.9%	-4.6%	3.0%	8.7	4.5%	16.2%
COc1ccc(Nc2nc(N3CCCCC3)c3ccccc3n2)cc1	?	18.4µM*	-24.9%	-101.2*	28.2µM*	18.4µM*
CCN1C(=O)/C(=C\c2ccncc2)SC1=Nc1ccc(C)c(C)c1	-15.9%	?	-1.6%	-100.2*	-17.8%	16.4µM*
COC(=O)CN1C(=O)[C@@H]2C[C@@H](O)CN2C2(CN(C3CCCC3)C2)C1=O	.	.	.	.	55.4%[176 µM]	.
CCN(C(=O)COC(=O)c1ccc(Br)o1)C1CCCCC1	2.6%	4.5%	14.3%	19.8	8.7%	-27.2%
O=C(c1cc(NC2CCCCCC2)nc2ccccc12)N1CCOCC1	.	.	.	.	-52.6%	.
Cc1ccccc1-c1nc(NC(C)C)nc2ccsc12	13.5%	?	22.4%	19.7	?	?
CN(CC(=O)NCC(F)(F)F)Cc1cccc(C#N)c1	.	.	.	.	36.4%	.
CC(C)[C@@H](NC(=O)OC(C)(C)C)c1cc(C(=O)c2c(-c3ccccc3)[nH]c3ccccc23)c(N)s1	?	18.4µM*	?	?	?	18.4µM*
Cc1sc(NC(=O)c2ccccc2F)c(CN2CCCCC2C)c1C (stereo not given)	11.4%	18.4µM*	7.6%	0.6	?	11.6µM*
O=C(c1ccc2nc[nH]c2c1)N1CCN(c2cccc(C(F)(F)F)c2)CC1	-7.0%	?	6.7%	i	361.2%	16.4µM*
O=[N+]([O-])c1ccc(N/N=C/c2cccnc2)cc1	7.31µM*	5.8µM*	-25.8%	-16.6	?	6.51µM*
COc1ccccc1CNC(=O)c1cc(C)nc2ccccc12	0.4%	-29.7%	1.1%	7.5	-1.2%	?
Cc1ccc(S(=O)(=O)N2CCCC2)cc1C(=O)Nc1ccc(-c2nc3ccccc3[nH]2)cc1	.	.	.	.	34.5%	.
SMILES	HT1080 IDH1KD tx	TDP1 cell CPT	HT1080NT lethal	IL-1B inflam inh	ALOX12 inh	TDP1 cell noCPT
Cc1ccc(C)c(Cn2nc(-c3cc(C)ccc3C)ccc2=O)c1	18.4µM*	?	?	?	?	20.6µM*
COc1ccc(-c2nnc(-c3ccccc3O)o2)cc1	-9.3%	?	?	23.1	1.4%	10.3µM*
OCCNCc1cc(Br)ccc1OCc1ccc(F)cc1	-5.3%	?	-1.9%	-80.7*	-1.8%	?
Cc1ccc(S(=O)(=O)N2CCCc3cc(NC(=O)c4ccc(C(F)(F)F)cc4)ccc32)cc1	.	?	.	.	-66.0%	20.6µM*
Cc1ccc2c(c1)c1c(c(=O)n(-c3ccccc3C)c(=O)n1Cc1ccccc1F)n2C	.	14.6µM*	.	.	-12.6%	5.8µM*
CCc1nc2ccc(C(=O)N3CCN(C(=O)c4ccco4)CC3)cn2c1N(CC)Cc1cccc(Br)c1	-0.3%	14.6µM*	-17.2%	-9.9	4.4%	23.1µM*
COC[C@@H]1CN(C(=O)CCn2cccn2)C[C@H]1c1ccncc1	.	.	.	.	-9.6%	.
Cc1cccc(-c2nc3ccccc3c(=O)n2CCN(C)C)c1	.	.	.	.	-12.5%	.
Cc1c(Cl)cccc1NC(=O)CN1C(=O)NC2(CCCCC2)C1=O	.	.	.	.	22.9%	.
CCOC(=O)c1cnc(SCC(=O)Nc2ccc(C)cc2Cl)nc1N	.	.	.	.	16.5%	.
CN(c1ccc(C(=O)N2CCCCCC2)cc1)S(=O)(=O)c1ccccc1	-0.7%	13µM*	2.0%	13.7	7.2%	8.2µM*
Clc1ccc(CN2CCC(Cc3ccccc3)CC2)cc1	-15.0%	-29.5%	1.4%	-96.1*	?	?
Cc1cccc(-c2noc(-c3ccc(N4CCN(C)CC4)c([N+](=O)[O-])c3)n2)c1	.	?	.	.	?	23.1µM*

Bioassay records from PubChem.
